High-throughput results from PubChem BioAssay.
Sampled rows, rich in hits. Any-hit rate of the full collection: about 4.1%.
ssDAF12 agonist: S. stercoralis DAF-12 nuclear receptor activators, primary screen, cell-based, luminescence, HEK293, GRIP1 co-expression, lit1-tk-luc | Nuclear hormone receptor DAF-12 (Strongyloides stercoralis) | HEK293 ssDAF-12/GRIP1 lit1-tk-luc reporter; % of 3 µM dafachronic acid response | activation, % at 6.8 µM | actives 1% (n = 370,000) | AID 652126, 2013;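 active = activation above the mean over all tested compounds plus 3 SD, cut at about 0.9% in these data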
DAX1 inh-1: DAX1 (NR0B1) inhibitors, primary screen, cell-based, HEK293, Gal4-DAX1, luciferase luminescence; inhibition, % at 6.75 µM; actives 0.99% (n = 340,000); Nuclear receptor subfamily 0 group B member 1 (Homo sapiens), P51843; HEK293 Gal4-DAX1 luciferase reporter;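 active = inhibition above the mean over all tested compounds plus 3 SD, cut at about 4.2% in these data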;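 note: inhibition shows as a rise in luminescence from relieved DAX1 repression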
Target sequence (P51843 207-470 limits assumed): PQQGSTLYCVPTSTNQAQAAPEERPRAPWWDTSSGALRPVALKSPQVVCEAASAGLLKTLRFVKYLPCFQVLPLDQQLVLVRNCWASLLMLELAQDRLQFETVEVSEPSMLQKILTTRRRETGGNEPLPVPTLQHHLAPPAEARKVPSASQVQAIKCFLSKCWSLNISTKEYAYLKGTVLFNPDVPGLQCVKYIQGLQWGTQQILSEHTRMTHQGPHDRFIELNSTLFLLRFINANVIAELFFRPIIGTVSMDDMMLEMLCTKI
hcDAF-12 act: H. contortus DAF-12 nuclear receptor activators, primary screen, cell-based, luminescence, HEK293, lit1-tk-luc reporter | HEK293 hcDAF-12 lit1-tk-luc reporter; 0% DMSO, 100% Δ7-dafachronic acid | activation, % at 6.8 µM | actives 1.4% (n = 370,000) | AID 652067, 2013;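 active = activation above the mean of all tested compounds plus 3 SD, cut at about 5.5% in these data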
DAX1 inh-2: DAX1 (NR0B1) inhibitors on StAR promoter, primary screen, cell-based, luminescence, SF-1 (NR5A1), full-length DAX-1; HEK293T StAR-luciferase reporter, SF-1/DAX-1 repression relief; inhibition, % at 6.8 µM; actives 1.1% (n = 370,000);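 active = inhibition above the mean over all tested compounds plus 3 SD, cut at about 3.6% in these data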;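 note: higher inhibition means more luminescence from relief of DAX-1 repression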
hgDAF12 agonist: H. glycines DAF-12 receptor agonists, primary screen, cell-based, luminescence, HEK293, GAL4 fusion, UAS-luciferase; Nuclear hormone receptor DAF-12 (Heterodera glycines), GAL4 fusion; HEK293 GAL4-hgDAF12 UAS-luciferase reporter, agonist luminescence; normalized to butyrate control; activation, % at 6.8 µM; actives 1.8% (n = 370,000); AID 687014, 2013;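 active = activation above a cutoff set at the mean of all screened compounds plus 3 SD, cut at about 10% in these data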
PolyA inh: polyadenylation inhibitors in yeast reporter cells, primary screen, luminescence, S. cerevisiae; activity score, % at 12 µM; S. cerevisiae SKY197-pL101 polyadenylation reporter, beta-gal luminescence; efflux-impaired pdr1/pdr3 knockout yeast; score 100 = 6 SD above DMSO; actives 0.02% (n = 300,000);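 active = lowest replicate activity score at least 50, where 100 means six control SD above control mean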;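 note: yeast exposed to compound for 9 h at 30 °C; higher score means more reporter readthrough which indicates perturbed polyadenylation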
Of the large screens only hits and unclear results are named; the others gave an inactive call.

CN(C)CCCN=c1cc(-c2ccccc2)oc2ccc(Cl)cc12	DAX1 inh-1 6.3, DAX1 inh-2 4.4 (no result: PolyA inh)
COc1ccc2c(c1)CN1C(=O)N(C3CCCC3)S(=O)(=O)CC21 (stereo not drawn)	none (no result: DAX1 inh-1, PolyA inh)
CC(C)CN1CCCC(N2CCN(c3cccc(Cl)c3)CC2)C1 (stereo not drawn)	hcDAF-12 act 6.3
COc1ccc(C(=O)COC(=O)c2cc(=O)[nH]c3ccccc23)c(OC)c1	ssDAF12 agonist 1.0
CCNC(=O)N1C[C@H]2CON(C)[C@H]2C[C@H]1c1ccc(N2CCCCC2)cc1	none (no result: DAX1 inh-1, PolyA inh)
COC[C@@H](O)[C@H]1OCc2cccc(OC)c2[C@@H]1/C=C/c1ccccc1	none (no result: DAX1 inh-1, PolyA inh)
CC(=O)c1ccc(-c2nc3ccccc3n2C)o1	hgDAF12 agonist 11.4
CC(=O)Nc1ccc(C(=O)COC(=O)c2cccs2)c(F)c1	hgDAF12 agonist 11 (no result: PolyA inh)
O=c1c2cc3cc(Cl)ccc3nc2ncn1CCc1c[nH]c2ccccc12	ssDAF12 agonist 1.5 (no result: DAX1 inh-1, PolyA inh)
NC(=O)c1cc2ccncc2c2ccccc12	hgDAF12 agonist 11
O=C(c1cccs1)N1CCc2ccccc2C1	none
COc1cccc(C(=O)NC2=NCCS2)c1	hgDAF12 agonist 11
COc1ccc(Cl)cc1C(=O)Nc1cccc(-c2ccc3nncn3n2)c1	none
COc1cccc2oc3ccc(C#Cc4ccccn4)cc3c(=O)c12	hgDAF12 agonist 11
COc1ccc(OC)c(NC(=O)c2[nH]c(C)c(C(C)=O)c2C)c1	hcDAF-12 act 5.8
C[C@H]1COc2cc(Br)ccc2S(=O)(=O)N1Cc1cn(Cc2ccc(C(F)(F)F)cc2)nn1	none (no result: DAX1 inh-1, PolyA inh)
CN(CC(=O)N1CCOCC1)C(=O)CSc1nc2ccccc2s1	none
COc1cccc(C(=O)OCC(=O)c2c[nH]c3ccccc23)c1O	ssDAF12 agonist 1.9
CCc1nnc(NC(=O)Nc2ccccc2OC)s1	none
O=C(C[n+]1cccc2ccccc21)c1ccc(Br)cc1	ssDAF12 agonist 2.2
COc1cc2cc3c(N)c(C(=O)NCc4ccco4)sc3nc2cc1OC	none (no result: ssDAF12 agonist, hcDAF-12 act, DAX1 inh-2, hgDAF12 agonist)
COC(=O)c1sccc1N/N=C/c1cccc(Oc2ccccc2)c1	hgDAF12 agonist 11
O=C(Nc1ccc2oc(-c3ccncc3)nc2c1)c1ccc2c(c1)OCCO2	DAX1 inh-1 5.7
C[C@@H]1CCN(C2CC2)S(=O)(=O)c2c(cccc2N2CC[C@H](N(C)C)C2)O1	none (no result: DAX1 inh-1, PolyA inh)
Cc1ccc(NC(=O)Cc2ccc(F)cc2)c(S(=O)(=O)N2CCOCC2)c1	none (no result: DAX1 inh-1, PolyA inh)
CC1(C)Cc2c(sc3nc(-c4cccs4)n(N)c(=O)c23)CO1	none
CC1CCc2c(C(=O)Nc3nccs3)csc2C1 (stereo not drawn)	none
O=C(Nc1ccc(F)cc1)Nc1nc2ncccn2c1-c1ccc(F)cc1	none (no result: DAX1 inh-1, PolyA inh)
CC1(C)CC(=O)C=C(c2ccc(-c3cnn(Cc4ccccc4)c3)cc2)C1=O	none (no result: PolyA inh)
CC1=C(C(=O)OCC2CCCO2)C(c2coc3ccccc3c2=O)C2=C(CCCC2=O)N1 (stereo not drawn)	DAX1 inh-1 4.2
CCN(CC)c1ccc(C=NCCc2ccc(S(N)(=O)=O)cc2)cc1	ssDAF12 agonist 1.0
CC(=O)CSc1nnc(-c2ccc(S(=O)(=O)N3CCOCC3)cc2)n1C	DAX1 inh-1 5.4
CCC(C(=O)Nc1ccccc1N1CCCC1)c1ccccc1Cl (stereo not drawn)	none (no result: DAX1 inh-1, PolyA inh)
CCCN(CC1CC1)C(=O)CN1C(=O)C2CCCCN2C(=O)c2ccccc21 (stereo not drawn)	none (no result: DAX1 inh-1, PolyA inh)
O=C(NCc1ccncc1)c1cncc(Br)c1	DAX1 inh-1 4.4
CC(/C=N/NC(=O)c1cccs1)=C\c1ccco1	hgDAF12 agonist 12
CC(=O)O/C(=C\c1cn(C(C)=O)c2ccccc12)C(=O)O	none
Cc1ccc(C(=O)NC2CCCCN(Cc3ccc(Cl)cc3)C2=O)c(C)c1 (stereo not drawn)	none (no result: DAX1 inh-1, PolyA inh)
CC/C(C)=N/Nc1cccc([N+](=O)[O-])c1	none
O=[N+]([O-])c1ccc(CN2CCOCCOCCN(Cc3ccc([N+](=O)[O-])cc3Cl)CCOCC2)c(Cl)c1	none (no result: DAX1 inh-1, DAX1 inh-2, PolyA inh)
COc1ccc(C(CC(=O)c2ccc3c(c2)OCO3)C(=O)O)cc1OC (stereo not drawn)	ssDAF12 agonist 4.0 (no result: PolyA inh)
Cc1cccc(C)c1Nc1nc2ccccc2o1	none
COc1cccc(-c2nc(-c3ccc(C(=O)O)cc3)no2)c1	ssDAF12 agonist 1.0
COCCNc1nc(Oc2ccc(CC(=O)OC)cc2)c2sc(-c3ccccc3)cc2n1	DAX1 inh-2 3.8 (no result: DAX1 inh-1, PolyA inh)
CC(C)[C@H](NS(=O)(=O)c1ccc(F)cc1F)C(=O)N1CCC[C@H]1C(=O)NCCc1ccccc1Cl	none (no result: DAX1 inh-1, PolyA inh)
O=C1CCC(NC(=O)Cc2ccccc2)C(=O)N1 (stereo not drawn)	none (no result: DAX1 inh-1, PolyA inh)
c1ccc2nc3c(nc2c1)OCC1CCCCN31 (stereo not drawn)	hcDAF-12 act 6.2
O=C(O)/C=C/C(=O)Nc1ccc(-c2ccccc2)cc1	hgDAF12 agonist 11
CCOC(=O)c1ccc(NC(=O)NC2=NCCS2)cc1	hgDAF12 agonist 11 (no result: PolyA inh)
O=C(CCc1nnc(Cc2c[nH]c3ccccc23)o1)NC1CCCC1	none
CSC(=NC#N)N1CCN(C(=NC#N)SC)CC1	DAX1 inh-1 4.7
COc1ccc(/C(C)=N/NC(=O)CNC(=O)/C=C\c2ccccc2OC)c(OC)c1	none
CC(=O)NNC(=O)c1csc(-c2csc(C)n2)n1	DAX1 inh-1 7.3
C[C@H]1C(C(=O)N(C)C2CCCCC2)=Cc2c(n(-c3ccc(F)cc3)c(=O)n2CCCOc2ccccc2)C=C1c1ccccc1	none (no result: DAX1 inh-1, PolyA inh)
CC(C)CCOP(=O)(c1ccc(N(C)C)cc1)C(Nc1ccccc1)c1ccc(N(C)C)cc1 (stereo not drawn)	none
O=C(Nc1cccnc1)c1ccc2ccccc2c1O	DAX1 inh-1 4.3
COc1ccc(-c2cc(C(=O)N3CCN(C(c4ccccc4)c4ccccc4)CC3)no2)cc1	none (no result: ssDAF12 agonist, hcDAF-12 act, DAX1 inh-2, hgDAF12 agonist)
